From ChEMBL document CHEMBL3988442, “University of Dundee, Small-Polar-MMV Screening Library” (2021)
Screen size: about 48,000 compounds; about 13,000 (27%) showed an effect of 50% or more. The list shows a part of the results.

Test system: Wolbachia pipientis
Assay: Anti-Wolbachia Cell-Based Screen
Format: functional
Design: scale not given: in the data most compounds retested in dose-response had high values
Settings: 5 µM

SMILES | Percent Effect [%]
COc1cc(C#N)ccc1OCC(=O)N(C1CC1)C(C)c1ccco1 (stereo not drawn) | -6.369
O=C(c1ccoc1)N1CCC(O)(C(F)(F)F)CC1 | 69.76
Cc1ccc(-c2ccnc(N(C)CC3CCCO3)n2)c(C)n1 (stereo not drawn) | 111.2
O=C(CCCn1ccnc1)NC1CCCN(c2ccccc2Cl)C1 (stereo not drawn) | 86.14
Cc1cc(C)c2nc(C)cc(C(=O)NCc3csc(N(C)C)n3)c2c1 | -46.67
O=C(CSCc1ccccn1)NCC1CCN(C2CC2)C1 (stereo not drawn) | 21.4
Cc1cc(C)n(CC(C)NCc2nncn2C2CCCCC2)n1 (stereo not drawn) | -18.85
O=c1[nH]nc(C2CC2)n1-c1cccc(Cl)c1 | 12.75
CN(C(=O)Nc1cccnc1)C1CCN(c2ccc(Cl)cc2)CC1 | 102.5
c1cn(CCn2cnnc2)c(-c2cc3n(n2)CCCNC3)n1 | -4.741
Cc1ccccc1NC1CCN(C(=O)CCc2ccco2)CC1 | 99.83
CCOc1ccc(CC(CNC(=O)c2ccoc2)C(N)=O)cc1 (stereo not drawn) | 0.9555
Cc1ccc(NC(=O)N(CCO)CCO)c(OCc2ccccc2)c1 | -35.37
CC(C)c1ccccc1NC(=O)N1C[C@@H]2CC[C@H](C1)N(C)C2=O | -22.21
CS(=O)(=O)N1CCN(C(=O)c2ccco2)[C@H]2CS(=O)(=O)C[C@H]21 | -4.132
Cc1cccc(C(=O)N2C[C@H]3CC[C@@H]2CN(S(=O)(=O)N(C)C)C3)n1 | -20.97
O=c1cc(N2CCCC2)cnn1CCc1cccc(F)c1 | 9.222
Cc1nc(NS(=O)(=O)c2ccc(C)c(Br)c2)no1 | -20.05
CC(C)n1cnnc1CN1C(=O)CCc2ccccc21 | -28.4
CCOC(=O)CC1CCCCN1C(=O)c1cc(C)on1 (stereo not drawn) | 7.011
OCC1COCCN(c2ncccc2C(F)(F)F)C1 (stereo not drawn) | 17.46
COCC1c2c(cnn2C)CCN1C(=O)c1ccc2c(c1)OCO2 (stereo not drawn) | 20.59
COCCc1noc(CN2CCOC(Cn3cc(C)cn3)C2)n1 (stereo not drawn) | 92.63
Cc1cccc(C(=O)N2CCCC2)c1NCC(=O)NC1(C#N)CCCC1 | -7.992
COC(C)c1cccc(NC(=O)N(CCC#N)Cc2ccccn2)c1 (stereo not drawn) | 1.571

SMILES | Percent Effect [%]
CCSCCC(C)N(C)C(=O)c1ccc2nncn2c1 (stereo not drawn) | 5.422
COc1ccc(N2CCC(N3CCOC(C(F)(F)F)C3)CC2)cc1 (stereo not drawn) | 26.01
Cc1nc2n(n1)CC(NCc1nnc(C(C)(C)C)o1)CC2 (stereo not drawn) | -15.95
CCn1ccnc1CN1CCN(c2nc(C)cc(OC)n2)CC1 | -15.82
O=C1CC(c2ccncc2)c2c(c(C(=O)O)cn2-c2ccc(F)cc2)N1 (stereo not drawn) | 5.752
CN(C)[C@@H]1CCN(C(=O)NC2CCCC2)[C@H]1Cc1ccncc1.O=C(O)C(F)(F)F.O=C(O)C(F)(F)F | -4.406
Cn1cc(C(=O)CC2CCCN2C(=O)c2n[nH]c3ccccc23)cn1 (stereo not drawn) | -3.127
Br.Cn1nccc1CN1CCOC(c2cccc(-c3cncnc3)n2)C1 (stereo not drawn) | 91.95
CNC(=O)c1cc2c(nc1N(C)C)CCN(S(=O)(=O)CC(C)C)CC2.O=C(O)C(F)(F)F | -14.6
CCN(CC)C(=O)c1ccc(CNc2ncc(C#N)cc2Cl)cc1 | 2.172
CN(C)C1CCN(C(=O)C2SCCc3ccccc32)CC1 (stereo not drawn) | -22.58
CCc1nc(C)c(-c2nccn2CC2CCCCO2)[nH]1 (stereo not drawn) | -5.573
COc1ccc(OC)c(C2CCN(c3ccc4cc[nH]c4n3)C2)c1 (stereo not drawn) | 5.101
COc1ccc(CC(=O)N2CCC(c3n[nH]c(C4CC4)n3)CC2)cc1 | -2.488
COc1ccnc(NC2CCN(CC(=O)N3CCCC3)CC2)n1 | -3.698
O=S(=O)(Nc1ccc2c(c1)OCCO2)N1CCCCC1 | 85.12
COc1c(C)cnc(CNC(=O)CCOCC(C)C)c1C | 11.08
CSc1ccc(CNC2CCCc3c2cnn3C)cc1.Cl (stereo not drawn) | 78.82
Cc1ccc(C(=O)N2C[C@H](NS(C)(=O)=O)[C@@H](C(C)C)C2)cc1F | 7.707
CC(=O)N1C[C@H]2CCCN(c3ncc(C)cn3)[C@H]2C1 | 4.198
CCc1c(C(=O)Nc2ccc(F)c(C(=O)NC)c2)cnn1CC(C)C | 115.2
O=C(O)[C@@H]1CN(C2CCCCC2)C[C@H]1C1CC1 | 8.818
O=C(CCn1ccc2ccccc21)N1CCC(Nc2cccnn2)CC1 | -13.71
O=C(Cc1csc(N2CCNC2=O)n1)NC(c1ccccc1)C1CC1 (stereo not drawn) | -8.956
CCOc1cc(C(=O)N2CCCC(n3nc(C)nc3C)C2)ccn1 (stereo not drawn) | 108.5

SMILES | Percent Effect [%]
Cc1ccc2oc(=O)n(CC(=O)N3CCC4(CC3)CN(C)C(=O)O4)c2c1 | -3.778
CCSC(C)c1nc(-c2ccc(C)nn2)no1 (stereo not drawn) | 3.709
c1cncc(CN2CCCCC2c2ccc(Nc3cnccn3)nc2)c1 (stereo not drawn) | 73.84
CC(C)N(C)Cc1n[nH]c2c1CCN(C(=O)c1ccc[nH]1)C2.O=C(O)C(F)(F)F | 99.94
Nc1cc(C(=O)NCC2CCN(CCc3ccccc3)C2)ccn1 (stereo not drawn) | -3.918
O=C(Cc1cccnc1)N1CCCC(c2cc(C(F)(F)F)[nH]n2)C1 (stereo not drawn) | -6.416
CC(C)c1cc(CN(C)C(=O)CN2CCCCC2=O)no1 | 112.2
CCOCCNC(=O)c1cccnc1Sc1cc(OC)ccc1OC | 152.7
CCCNC(=O)c1cc(Br)cc(S(=O)(=O)N2CCOCC2)c1F | -12.55
COc1cccc2c1OCC(CNC(=O)CSc1ccccn1)C2 (stereo not drawn) | -6.827
COc1cccc(CCC2CCCN(C(=O)c3ccc(=O)n(C)n3)C2)c1 (stereo not drawn) | -50.16
CCN(CC)C(=O)c1ccn(COc2ccccc2)n1 | -3.664
COc1ccc2c(c1)c(-c1nc(C)ncc1CN)cn2C | 104.6
COCc1ccc(CN[C@H]2C[C@@H](Cc3cc(CCO)on3)C2(C)C)o1 | -18.1
COc1cccc(CN2CC(O)CN(C(=O)C3CCC3)CC2=O)c1OC (stereo not drawn) | 107.9
CCC1=NOC(CNCc2cnc(-c3ccccc3C)s2)C1 (stereo not drawn) | -1.087
O=C(Cn1nc2ccccc2n1)N1CCCC(O)(CO)C1 (stereo not drawn) | -10.36
CCC(=O)N(C)Cc1cccc(OC(C)C)c1 | -5.096
Cc1ccc(-c2ccnc(NC(C)c3ncc[nH]3)n2)c(C)n1 (stereo not drawn) | 7.863
N#CCc1ccc(OCC(=O)NS(=O)(=O)c2cccs2)cc1 | 5.016
Cc1nc(C2CCCN2Cc2cc(Cl)c3c(c2)OCO3)no1 (stereo not drawn) | -3.682
COc1ccc2cc(C3CN(C(=O)N(C)C)CCO3)ccc2c1 (stereo not drawn) | 8.393
CC(c1ccccc1)n1c(SCC(=O)O)nnc1-c1ccccc1Cl (stereo not drawn) | 9.035
Cc1cc(CN2CC3(CCN(C(=O)C4CC4)CC3)CC2C(=O)O)oc1C (stereo not drawn) | -14.13
O=C(NCc1ccco1)[C@H]1C[C@H]2OCC[C@H]2N(C(=O)c2ccco2)C1 | -11.04

SMILES | Percent Effect [%]
NC(=O)c1cc(C2CCCN(CCCOc3ccccc3)C2)n[nH]1 (stereo not drawn) | -3.314
CC(C)Cc1nc(CS(=O)(=O)c2ccccc2)no1 | -7.933
CN(CC1CCOC1)c1ccc(Br)cn1 (stereo not drawn) | 73.32
O=C(c1nc2sccn2c1-c1ncc[nH]1)N1CCCCC1 | 87.63
CC(C)c1nnc(N2C[C@@H]3CC[C@H](C2)N(Cc2ccccc2)C3)s1 | 104.2
Cc1ccccc1-n1cnnc1SCC1CCCCO1 (stereo not drawn) | 0.1895
COC(=O)[C@@H]1Cc2[nH]cnc2CN1Cc1cc2ccccc2o1 | 9.178
Cc1noc(CN(C)CC2CCN(CCO)CC2)n1 | 3.042
O=c1[nH]nc2c(S(=O)(=O)N3CCN(c4ccc(F)cc4)CC3)cccn12 | 130.4
CN(C(=O)C1CC(=O)N(CCc2ccccc2)C1)c1nccs1 (stereo not drawn) | 3.016
O=C1OC2(CCNCC2)CN1CC(=O)N1CCC1c1cccs1 (stereo not drawn) | -13.03
CCCC(=O)NC(C)c1nnc2n1CCC2 (stereo not drawn) | 66.57
O=S(=O)(Cc1cccc(F)c1)NCC(O)Cc1ccccc1 (stereo not drawn) | 13.38
COc1ccc2c(c1)CCCN(C(C)C(=O)N1CCCC1)C2 (stereo not drawn) | 19.28
O=C(O)C(c1ccc2c(c1)OCCO2)N1CCCCCC1 (stereo not drawn) | -0.2284
Cn1cc(CN2CCCC3(CCN(Cc4ccncc4)C3=O)C2)cn1 (stereo not drawn) | 102
Cc1ccc(C(=O)NCC(O)c2ccc(Cl)s2)c(=O)[nH]1 (stereo not drawn) | -29.35
Cc1ccn(CCC(=O)N2CCOC(c3nc(-c4cccs4)no3)C2)n1 (stereo not drawn) | -6.468
Cl.NC(CC1CCCC1)c1ccccc1 (stereo not drawn) | -1.351
CCc1nnc(C(C)N2CCC(NC(=O)C3CCCCC3)CC2)o1 (stereo not drawn) | 111.1
CO[C@H]1CN(C)S(=O)(=O)[C@@]12CCN(Cc1ccccc1)C2 | 109.7
COCCCn1cnnc1C(C)NC(=O)c1[nH]c2ccc(C)cc2c1C (stereo not drawn) | 21.75
CCC(CNS(C)(=O)=O)Oc1ccccc1F (stereo not drawn) | -7.569
